Assay results taken from PubChem BioAssay (NCI).
The panel holds about 83,000 compounds, 20% with a hit somewhere; the sample as a whole holds those more often.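 Assay: single dose, 48 h. Readout: percent growth (0 = no net growth; negative = cell death). Active: <10.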 A number with no mark means an inactive call. The source made the active and inactive calls.

System: HL-60(TB) leukemia
Experiment: NCI-60 one-dose screen, 48 h (100 = growth as untreated, 0 = no growth, -100 = all killed)
Details: 10 µM unless noted

Row | SMILES | growth
1 | Nc1nc(-c2cccc([N+](=O)[O-])c2)c(N=Nc2ccccc2Cl)s1 | 93.7%
2 | CCNC(=O)N1CCc2cc(OC)c(OCCc3ccc(OC)c(N)c3)cc2C1c1ccc(C)cc1C (stereo not given) | 16.5%
3 | CC(=O)Nc1cccc(Nc2nc(N[C@H](C)c3ccccc3)c3ccccc3n2)c1 | 13.6%
4 | Cc1ccc(-c2cc3nc(C(Cl)Cl)nc(C)n3n2)cc1 | 107%
5 | Cc1ccc(NC(=O)c2cc(/C=C/C(=O)NO)cc(C(F)(F)F)c2)cc1Nc1nccc(-c2cccnc2)n1 | 0.414% (active)
6 | COc1cc(/C=C2\C(=O)Nc3ccccc32)ccc1OCc1ccc(F)cc1 | 115%
7 | Cc1nc(N)sc1-c1csc(Nc2ccc(C(F)(F)F)cc2)n1 | 27.9%
8 | Cn1ccnc1C(=O)/C=C/c1ccc(CNC(=O)c2ccc(Cl)cc2)cc1 | -25.5% (active)
9 | COc1cc(Nc2c(C#N)cnn3cc(-c4cnn(CC(C)(C)O)c4)cc23)ccc1Cl | 47.8%
10 | O=C1c2c(c3c4cccnc4[nH]c3c3ccc4ccccc4c23)C(=O)N1CCO | 97.1%
11 | COc1ccc(/C=N/NC(=O)CSc2nc(-c3cnccn3)cc(-c3cccs3)c2C#N)cc1 | 93.8%
12 | CC1=C(C)C(=O)C(Nc2cccc(C(F)(F)F)c2)=C(Br)C1=O | 54.7%
13 | COc1cc(O)c2c(c1)/C=C/C[C@H](O)[C@H](O)C(=O)/C=C\C[C@H](C)OC2=O | -9.6% (active)
14 | CC(=O)NC(C)(C)C(=O)N1CCC[C@H]1C(=O)NC(C)(C)C(=O)N[C@@H](C)C(=O)NC(C)(C)C(=O)NC(C)(C)C(=O)N[C@@H](CCC(N)=O)C(=O)NC(C)(C)C(=O)N[C@H](C(=O)NC(C)(C)C(=O)NCC(=O)N[C@@H](CC(C)C)C(=O)NC(C)(C)C(=O)N1CCC[C@H]1C(=O)N[C@H](C(=O)NC(C)(C)C(=O)NC(C)(C)C(=O)N[C@@H](CCC(N)=O)C(=O)N[C@@H](CCC(N)=O)C(=O)N[C@H](CO)Cc1ccccc1)C(C)C)C(C)C | 7.73% [4.25 µM] (active)
15 | O=C(CSc1nc2ccccc2c(=O)n1-c1ccccc1)Nc1ccc(-c2nc3ccc([N+](=O)[O-])cc3[nH]2)cc1 | 89.3%
16 | COc1cc2oc(-c3cccc(N)c3)cc(=O)c2c(OC)c1OC | 96.8%
17 | COc1cc(C(=O)c2cc(C(C)=O)c3ccc(C)cn23)cc(OC)c1OC | 8.8% (active)
18 | O=C1/C(=C/c2ccc([N+](=O)[O-])cc2)SC(=Nc2ccccc2)N1Nc1ccccc1 | 25.8%
19 | O=C(CCCCCCNC(=O)c1csc(Br)n1)NO | 5.2% (active)
20 | NC(N)=Nc1ccc(Oc2cccc(Oc3ccc(Cl)c(C(F)(F)F)c3)c2)cn1 | -69% (active)

Row | SMILES | growth
21 | CCn1c(SCC(=O)Nc2cccc(C(=O)/C=C/c3ccc(C)cc3)c2)nc2ccccc2c1=O | 92%
22 | O=C(N/N=C/c1ccco1)c1[nH]c2ccc(Br)cc2c1-c1ccccc1 | -28.4% (active)
23 | CNC(=O)c1cc(Oc2ccc3nc(NC(=O)c4ccc(CN5CCCN(C)CC5)c(C(F)(F)F)c4)sc3c2)ccn1 | -65.2% (active)
24 | O=C1[C@@H]2Cc3c([nH]c4ccccc34)[C@H](c3c(Cl)cccc3Cl)N2C(=O)CN1C1CCN(Cc2ccccc2)CC1 | 29.3%
25 | C[C@H]1c2[nH]c3ccccc3c2C[C@H]2C(=O)N(CCCCCCC(=O)NO)CC(=O)N21 | 108%
26 | O=C(CSc1nc2sc3c(c2c(=O)n1-c1ccc(Cl)cc1)CCCC3)NNC(=O)Nc1ccc(Cl)c(C(F)(F)F)c1 | 6.38% (active)
27 | COc1ccc(-c2oc3cc(O)cc(O)c3c(=O)c2OC)cc1O | -6.5% (active)
28 | O=C(/C=C1\C=CN(CCCCO)c2ccccc21)n1ccc2ccccc21 | 114%
29 | C#C[C@]1(O)CC[C@H]2[C@@H]3CC=C4c5sc(Nc6ccc(C)cn6)nc5CC[C@]4(C)[C@H]3CC[C@@]21C | -43.3% (active)
30 | COC(=O)c1ccc(NC(=S)N2CCc3ccc([N+](=O)[O-])cc3C2)cc1O | 97.7%
31 | C#C[C@]1(O)CC[C@H]2[C@@H]3CC=C4c5sc(Nc6cc(C)cc(C)c6)nc5CC[C@]4(C)[C@H]3CC[C@@]21C | -2.89% (active)
32 | O=C(Nc1ccc(-c2nc(-c3cccc(O)c3)c(-c3ccnc(Br)c3)[nH]2)cc1)c1ccccc1 | -53.1% (active)
33 | FC(F)(F)c1cc(Nc2cccc(Oc3ccc(NC4=NCCN4)nc3)c2)ccc1Cl | -52.5% (active)
34 | NC/C(=C/F)COc1ccc2nc(NCc3cccnc3)oc2c1 | 125%
35 | CCc1cc(OC(=O)N2CCC(N3CCCCC3)CC2)ccc1Nc1cc(-c2ccc(-n3cccn3)cc2)[nH]n1 | 62.5%
36 | Cc1ccc(S(=O)(=O)c2nc(-c3ccc(F)cc3)oc2S(C)(=O)=O)cc1 | 62.4%
37 | OC1CCN(CCCOc2c3ccc(Cl)cc3nc3c2oc2ccc(Cl)cc23)CC1 | 22.4%
38 | Cc1ccc(-c2csc(N/N=C/c3cccs3)n2)cc1 | 84.2%
39 | COC(=O)Nc1ccc(-c2nc(-c3cccc(O)c3)c(-c3ccnc(Br)c3)[nH]2)cc1 | 28.1%
40 | C=C(C)C(=O)O[C@H]1C[C@@]2(C)OC(=CC2=O)/C(CO)=C\[C@H]2OC(=O)C(=C)[C@H]12 | -31.2% (active)
